Results as given in the supplement of paper PMC6555819.

Assays:
Experiment in all cases: PBM binding z-score (relative to random genomic background probes); higher = stronger binding; sequences stand for … in GC…GCGATTGACAGCGTAGAATGAAGG
[1] = system: LXRa:RXRa (NR concentration 270 nM, RXRa partner concentration 90 nM)
Method in brief: (§1)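 Binding z-scores take random background probes as their reference. They come from custom Agilent 4×180K protein-binding microarrays incubated 1 h with ligand-free nuclear receptor dimers, with antibodies against each partner (one per run) detecting binding. Scanned fluorescence was regression-normalized.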

[2] = system: LXRa homodimer (NR concentration 270 nM)
Method in brief: as §1

[3] = system: LXRb homodimer (NR concentration 270 nM)
Method in brief: as §1

[4] = system: PPARa:RXRa (NR concentration 270 nM, RXRa partner concentration 90 nM)
Method in brief: as §1

[5] = system: PPARg:RXRa (NR concentration 180 nM, RXRa partner concentration 90 nM)
Method in brief: as §1

[6] = system: PPARg:RXRa 270nM:90nM, anti-RXR (NR concentration 270 nM, RXRa partner concentration 90 nM)
Method in brief: as §1

[7] = system: PPARg:RXRa 30nM:10nM, anti-RXR (NR concentration 30 nM, RXRa partner concentration 10 nM)
Method in brief: as §1

[8] = system: PPARg:RXRa 90nM:30nM, anti-RXR (NR concentration 90 nM, RXRa partner concentration 30 nM)
Method in brief: as §1

[9] = system: PPARg:RXRa DBDmut IVT, anti-RXR (DBD mutation: RXRa K156A/R161A, NR concentration 270 nM, RXRa partner concentration 90 nM)
Method in brief: as §1

Row | Sequence | PBM binding z-score [1] | PBM binding z-score [2] | PBM binding z-score [3] | PBM binding z-score [4] | PBM binding z-score [5] | PBM binding z-score [6] | PBM binding z-score [7] | PBM binding z-score [8] | PBM binding z-score [9]
1 | CGTCCGAGGTCATAGGAGGTCAGTGAAGACAGAT | 7.86 | 5.54 | 1.19 | 6.37 | 6.96 | 6.5 | 2.81 | 5.53 | 3.62
2 | ATCGAAAGGTCGACGCGGTGAGTATACACCGTTT | 3.4 | -0.127 | 0.391 | – | 2.07 | 2.54 | 0.887 | 1.8 | -0.0451
3 | CGTCCAAGGTCAAGGTCAATGAAAGAGACTCGAA | 6 | 1.82 | 1.11 | 6 | 7.25 | 6.84 | 3.28 | 5.67 | 3.68
4 | TAGCCTAGGGCATTCAGGGGCCAGTATAGAAAGC | -0.052 | -0.233 | -0.352 | 0.0278 | 0.0283 | -0.154 | -0.552 | -0.385 | -0.268
5 | CCTACTGGGCCAAAAAGTTCATTGATGCCGATAA | 1.47 | 2.92 | -0.369 | – | 1.09 | 1.53 | 0.0164 | 1.05 | 3.74
6 | ATCGAAAGGTCGACGAGGTGAGTAAACACCGTTT | 3.58 | 0.0172 | 0.228 | 4.51 | 2.6 | 3.59 | 1.02 | 2.3 | 0.114
7 | CCTAGTGGGCCAAGGTCATTGATCAGTCAAAGCA | 2.91 | 0.693 | -0.381 | – | 4.1 | 4.29 | 1.64 | 3.71 | 3.98
8 | CGAACTAGGTCAAGGCCAGTGAATCTCCGCACGC | 2.42 | 0.284 | -0.563 | – | 7.33 | 6.58 | 3.87 | 6.13 | 8.07
9 | ATATGTAGGTTAGCTGGGGTCATTCACACTAGGC | 5.86 | 3.53 | 1.66 | 5.22 | 5.47 | 5.14 | 2.95 | 4.69 | 6.87
10 | GCTTAAGGGTCAAAGGTTATAGCATGAATAGAAT | 6.57 | 1.93 | 1.36 | – | 11.7 | 9.09 | 8.73 | 9.85 | 3.81
11 | TAGCCTAGGTCATGCGGCCCAGTATAGTGTCGGC | 3.19 | 0.125 | -0.105 | 3.52 | 2.04 | 2.49 | 0.144 | 1.04 | 1.17
12 | TGAATGAGGTTAAATATCAGGGAACGTGGCGTCG | 2.5 | -0.0698 | 0.686 | 3.72 | 2.51 | 3.17 | 1.45 | 2.46 | 2.43
13 | CCGACTGGGGCAAGGTCACCATAACGCACAGCCA | 2.82 | 0.471 | -0.792 | 4.2 | 4.78 | 4.63 | 2.12 | 3.78 | 3.03
14 | CATACAGGGTCGGCTAGGCCAGAGTAGGGACGGC | 0.0375 | -0.58 | -0.356 | 0.514 | 0.288 | -0.0886 | -0.643 | -0.513 | -0.787
15 | CCAACTGGGCCAAAAAGGTCATTGATGCCGATAA | 4.4 | 3.17 | 0.337 | 4.57 | 3.08 | 4.09 | 1.65 | 3.3 | 4.24
16 | TTGCCAAGGTGAAAGGTCGTTGATGCACGCCTTG | 3.11 | -0.0355 | -0.723 | – | 8.02 | 7.51 | 6.32 | 8.1 | 1.69
17 | CGAACTAGGTCAAGGACAGTAAATCTCCGCACGC | 2.4 | 0.115 | -0.249 | 4.71 | 7.56 | 6.25 | 3.88 | 6.02 | 7.9
18 | ATATGTAGGTTAAGCGTCATTCAGGTTGGTTCGC | 1.08 | 0.422 | 0.251 | 4.16 | 6.75 | 6.77 | 5 | 6.63 | 7.13
19 | ATTTGTAGGTTACATCCGGGTCATTCAGGCTATG | 5.11 | 2.84 | 1.83 | – | 4.22 | 4.28 | 2.12 | 3.26 | 6.92
20 | CGAACTAGGTCGTCCAGGACAGTGAATACATTGA | 0.121 | -0.214 | -0.486 | 2.09 | 2.47 | 1.89 | 0.4 | 1.39 | 5.71
21 | TGTCAAAGTTCAAAGGTGACGTAAGTATCCACAC | 6.41 | 4.7 | 1.8 | 6.09 | 9.47 | 7.89 | 6.06 | 7.61 | 0.732
22 | TCTAGTTGGTCACGGAGGGCACACACGACGGGTA | 0.609 | -0.107 | 0.00573 | 1.38 | 1.25 | 2.05 | 2.8 | 2.39 | 2.05
23 | CGTCCAAGGTCATAGGGGGTCAGTGAAGACAGAT | 7.05 | 4.02 | 8.62 | – | 7.32 | 7.58 | 4.55 | 6.71 | 3.59
24 | AATACAGGGTCATCGTACGCCAGAGTACGCACAG | 6.21 | 2.87 | 1.54 | – | 7.02 | 6.25 | 2.92 | 5.21 | 2.92
25 | TTACCAAGGTGAACGGTCGTTGATGCACGCCTTG | 0.744 | -0.159 | -0.974 | – | 1.77 | 2.8 | 1.17 | 2.35 | 2.31
26 | CGAACAAGGTCATCCAGGACAGTGAATACATTGA | 5.83 | 1.43 | 1.27 | – | 6.4 | 6.17 | 2.72 | 5.1 | 4.74
27 | CCTTAAGGGTCACGAGGTTATAGCACGACGAGCG | 5.92 | 0.987 | 0.697 | – | 8.45 | 7.7 | 4.56 | 6.73 | 4.16
